Assay outcomes from PubChem BioAssay.
In the library only some 1.5% were active in any assay of this set; here they are far more common.
RAD54 branch: RAD54 (human) branch migration inhibition; actives 0.14% (n = 360,000); inhibition, % at 10.4 µM; Q92698; RAD54 Holliday junction branch migration, FAM/BHQ fluorescence; AID 602329;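 active = mean normalized replicate activity at least 40 and at least half of replicates scoring 40 or more; inconclusive = only one of the two criteria met; inactive = mean below 40 and under half of replicates reaching 40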;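 note: 0% = median of neutral control wells and 100% = median of positive control wells; inhibitors cause a drop in the FAM fluorescence signal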
N-glyco inh: N-linked glycosylation inhibition | AID 588692 | actives 0.23% (n = 360,000) | reporter increase, % at 12.5 µM | D54 ERlucT glycosylation luciferase reporter, 24 h; percent of 100 nM tunicamycin response;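 active = mean luciferase reporter signal, scaled so untreated is 0 and the glycosylation-blocking control 100, at or above a set limit in every replicate; inconclusive = mean reaches the limit but not every replicate does; inactive = mean below the limit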;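 note: luciferase carries N-glycosylation sites so blocking glycosylation raises the light; 0% = median of neutral control wells and 100% = median of 100 nM tunicamycin wells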
PvdQ inh: P. aeruginosa PvdQ acylase inhibition | purified PvdQ acylase, fluorescence plate reader | inhibition, % at 10 µM | actives 0.063% (n = 340,000); in the data active = inhibition above about 30%, passing the limit was not always enough; inconclusive = no clear call, values can overlap the other calls;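 note: 0% = vehicle neutral wells and 100% = reference inhibitor wells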
dFosB act-1: enhances mouse delta FosB homodimer DNA binding; P13346; purified delta FosB, TAMRA-CDK5 oligo fluorescence polarization; percent of positive-control signal above neutral wells; activation, % at 25 µM; actives 0.99% (n = 340,000); AID 493131;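 active = mean activation above about 17%, with every replicate also reaching it, limit read from the data, passing the limit was not always enough; inconclusive = only one of the two conditions met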
Target sequence (P13346 whole entry, looked up): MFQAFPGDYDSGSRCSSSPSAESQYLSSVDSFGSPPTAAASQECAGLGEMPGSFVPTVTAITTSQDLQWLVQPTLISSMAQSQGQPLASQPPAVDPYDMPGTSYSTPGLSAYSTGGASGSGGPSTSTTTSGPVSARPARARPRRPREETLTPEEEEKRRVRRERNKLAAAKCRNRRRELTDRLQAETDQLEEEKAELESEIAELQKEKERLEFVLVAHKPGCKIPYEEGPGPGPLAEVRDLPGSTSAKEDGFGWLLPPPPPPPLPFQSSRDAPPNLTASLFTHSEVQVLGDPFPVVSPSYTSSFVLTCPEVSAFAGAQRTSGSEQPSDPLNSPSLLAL
RAD52 inh: blocks human RAD52 DNA annealing. inhibition, % at 18.7 µM. actives 0.46% (n = 360,000). recombinant RAD52 DNA annealing, FRET fluorescence. P43351. AID 651710;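 active = every replicate showing at least 50% inhibition; inconclusive = mean inhibition at least 50% but not in every replicate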
F508del corr: CFTR F508del correction in bronchial cells; CFBE cells, YFP halide quenching; stimulated with forskolin plus potentiator P3; % fluorescence drop versus neutral controls; activity (quench increase), % at 7.58 µM; actives 0.36% (n = 350,000);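 active = mean added fluorescence quench of at least 8% versus neutral control, with both replicates also reaching 8%; inconclusive = only one of the mean or replicate conditions met; inactive = mean below 8% and not both replicates reaching 8%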;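 note: cells transiently co-express mutant CFTR-F508del with the halide-sensitive YFP; corrector assay measuring rescue of mutant channel to the surface after 24 h compound exposure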
dFosB act-2: enhances mouse delta FosB homodimer binding to DNA; activation, % at 24.9 µM; shares compounds with dFosB act-1; purified delta FosB, TAMRA-CDK5 oligo fluorescence polarization; normalised: neutral wells 0, positive control 100; 2,400 tested, under 10 active;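 active = highest replicate activation at or above 34% and every replicate reaching that threshold; inconclusive = meets only one of the two criteria; inactive = meets neither criterion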;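 note: higher polarization means more probe DNA bound by delta FosB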
Active calls of the source: *; ? = inconclusive; · = no result given.

SMILES	RAD54 branch	N-glyco inh	PvdQ inh	dFosB act-1	RAD52 inh	F508del corr	dFosB act-2
O=c1[nH]cnc2c1sc1nc(C(F)F)cc(-c3ccccc3)c12	-5	-1	-4	32*	-13	-5	4
C=CCn1c(=O)c2ccc(C(=O)NCc3ccccc3)cc2n(Cc2cccc(Cl)c2)c1=O	5	-10	3	42*	0	-3	0
CCc1cc2ccc(C)cc2nc1SCC(=O)Nc1c[nH]c(=O)[nH]c1=O	·	0	3	22*	-3	-2	6
CC(C)NC(=O)N1CC2(C1)[C@@H](c1ccccc1)[C@@H](CO)N2CCC(F)(F)F	·	·	·	·	-4	1	·
C=CCn1c(=NC(=O)c2cc(Cl)sc2Cl)sc2cc(S(N)(=O)=O)ccc21	6	0	-2	25*	·	·	4
CC(OC(=O)c1ccc(NS(=O)(=O)c2ccc3[nH]c(=O)[nH]c3c2)cc1)C(=O)Nc1ccc(Cl)cc1 (stereo unspecified)	·	1	6	22*	-22	-3	7
COc1cccc(NC(=O)Nc2nnc(Cc3ccc(F)cc3)s2)c1	1	1	0	29*	4	-1	-1
O=C(C[C@@H]1CC[C@H]2[C@@H](COC[C@@H](O)CN2S(=O)(=O)c2cccc(Cl)c2)O1)NCCCN1CCOCC1	4	·	·	·	·	0	·
Cc1cccn2c(=O)c3cc(C(=O)NCc4ccco4)c(=N)n(CCc4ccccc4)c3nc12	·	53*	-16	20*	-30	3	-2
CCCn1c(SCC(=O)NCC(=O)Nc2ccc(F)c(F)c2F)nc2ccccc2c1=O	·	2	2	26*	-1	-6	2
CN(C)CC#Cc1ccc([C@@H]2[C@H]3CN(C(=O)Nc4ccccc4F)CCCCN3[C@H]2CO)cc1	10	·	·	·	42	0	·
COc1ccc(NC(=O)Nc2ccccc2F)cc1Cl	-1	-9	-11	22*	-8	·	2
O=C(CNC(=O)c1ccc(-c2ccccc2)cc1)Nc1ccc(S(=O)(=O)Nc2ncccn2)cc1	-6	1	-9	25*	-33	-1	4
O=C(Cn1nc(C(=O)O)c2ccccc2c1=O)Nc1ccc(Br)cc1	3	1	11	5	9	-1	·
CCc1ccc(NC(=O)CSc2nc3n[nH]c(C)c3c(=N)n2-c2cccc(OC)c2)cc1	-2	4	-4	42*	·	·	0
COc1ccc2c3c(n(C)c2c1)[C@H](CO)N(C(=O)Nc1ccc(F)cc1)CC31CCN(Cc2cccc(F)c2)CC1	·	·	·	·	13	4	·
Cc1ccccc1/C=N/Nc1ccnc2cc(Cl)ccc12	0	-4	-10	38*	-16	·	1
C[C@H](CO)N1C[C@H](C)[C@H](CN(C)Cc2ccc(C(=O)O)cc2)Oc2c(NS(=O)(=O)c3cn(C)cn3)cccc2C1=O	0	·	·	·	5	-1	·
COc1cccc(C(=O)Nc2ccc(NC(=O)c3ccco3)c(Cl)c2)c1	·	1	4	23*	-12	-1	3
COCC(=O)Nc1ccc2c(c1)OC[C@H](C)N(CC1CCCCC1)C[C@@H](C)[C@@H](OC)CN(C)C2=O	6	·	·	·	10	2	·
COc1ccc(NC(=O)COC(=O)c2ccc3c(c2)OCCO3)cc1	-5	0	·	·	-1	-2	·
Cc1ccc(C)c(NC(=O)C(OC(=O)c2ccc(CO)cc2)c2ccccc2)c1 (stereo unspecified)	4	1	-17	35*	-5	1	3
CCCNC(=O)N1CCC2(CC1)CN(S(C)(=O)=O)[C@H](CO)c1c2c2ccc(OC)cc2n1C	·	·	·	·	10	1	·
COc1ccccc1CC(=O)NNC(=O)c1cccs1	-4	1	-9	-8	-15	-1	·
Cc1ccc(OCC(=O)NNC(=O)CCC(=O)NCc2ccccc2)cc1	0	2	-15	6	1	-2	·
SMILES	RAD54 branch	N-glyco inh	PvdQ inh	dFosB act-1	RAD52 inh	F508del corr	dFosB act-2
CCCCN(C(=O)CCC(=O)O)C1CC(=O)N(c2ccc(OCCC)cc2)C1=O (stereo unspecified)	-4	0	-9	-3	·	·	·
O=C(CNC(=O)c1ccc(Br)o1)Nc1cccc(-c2cnc3ccccc3n2)c1	-5	26*	3	19*	·	·	6
COc1ccccc1N1C(=O)c2ccccc2NC1c1ccncc1 (stereo unspecified)	-8	0	-15	4	·	·	·
COc1ccc(NC(=O)N2C[C@H]3[C@@H](c4ccccc42)[C@H](CO)N3C(=O)C2CCCCC2)cc1	9	·	·	·	4	-1	·
O=C(CO/N=C/c1c(Cl)cccc1Cl)NNC(=O)c1ccc(Cl)cc1	0	0	2	0	2	1	·
CCOC(=O)c1ccc(NC(=O)CC2S/C(=N/N=C3/NC(=O)CS3)NC2=O)cc1 (stereo unspecified)	·	1	3	23*	-12	-1	1
CCCN1C[C@H](C)[C@H](OC)CN(C)C(=O)c2cc(NC(=O)CC)ccc2OC[C@H]1C	·	·	·	·	·	1	·
COc1cccc(CNC(=O)C2CCC(CNc3nc(=S)[nH]c4ccccc34)CC2)c1 (stereo unspecified)	3	-2	1	37*	-17	-3	2
COC(=O)[C@]1(C)CCC[C@@]2(C)C3CC[C@]4(OC(C)=O)C[C@@]3(CCC21)CC4=O (stereo partly specified)	5	1	-10	-3	-45	1	·
O=C(Nc1cc(Cl)ccc1Cl)c1cc(-c2ccco2)on1	5	-1	-3	18*	-41	-1	-4
CCOC(=O)c1c(C)[nH]c(C(=O)OCC(=O)Nc2cc(C)ccc2OC)c1C	1	-1	3	23*	·	·	0
COc1cc(NC(=O)COC(=O)c2n[nH]c3ccccc23)c(C)cc1[N+](=O)[O-]	3	2	-8	32*	-13	20*	-1
Cc1cc(-c2ccc([N+](=O)[O-])cc2)nc2ccccc12	·	-1	-1	-2	-13	0	·
C[C@@H]1CN([C@@H](C)CO)S(=O)(=O)c2ccc(-c3ccccc3F)cc2O[C@H]1CN(C)Cc1ccncc1	-8	·	·	·	33	2	·
COc1ccc(CNc2nc3c(c(=O)[nH]c(=O)n3C)n2Cc2ccccc2C)cc1	12	4	-20	18*	-10	0	0
C[C@H](CO)N1C[C@H](C)[C@H](CN(C)C(=O)Cc2cccnc2)Oc2cc(C#Cc3ccccc3F)ccc2S1(=O)=O	-13	·	·	·	23	0	·
COCCCNC(=O)[C@@]1(Cc2ccccc2N=[N+]=[N-])N=C(c2ccc(OCCCO)cc2)O[C@H]1c1ccccc1N=[N+]=[N-]	6	·	·	·	-16	4	·
COc1ccc(OC)c(NC(=O)Cn2cc(C#N)c3cc(Br)ccc32)c1	-4	-8	-13	26*	·	·	3
Cc1ccc(NC(=O)C2CC(=O)n3ncnc3N2)cc1 (stereo unspecified)	8	2	2	-4	-4	3	·
